IDE act – human IDE activators in live cells, primary screen, fluorescence polarization, HEK cells, FAbeta-B substrate; Insulin-degrading enzyme (Homo sapiens), P14735; FAbeta-B cleavage; 0% vehicle, 100% cell-free pure enzyme wells; activation, % at 5.96 µM; actives 0.073% (n = 340,000); AID 493087, 2011;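 active = activation above the mean of all tested compounds plus 3 SD, set per screening campaign, cut at about 17% in these data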
Target sequence (P14735 whole entry, looked up): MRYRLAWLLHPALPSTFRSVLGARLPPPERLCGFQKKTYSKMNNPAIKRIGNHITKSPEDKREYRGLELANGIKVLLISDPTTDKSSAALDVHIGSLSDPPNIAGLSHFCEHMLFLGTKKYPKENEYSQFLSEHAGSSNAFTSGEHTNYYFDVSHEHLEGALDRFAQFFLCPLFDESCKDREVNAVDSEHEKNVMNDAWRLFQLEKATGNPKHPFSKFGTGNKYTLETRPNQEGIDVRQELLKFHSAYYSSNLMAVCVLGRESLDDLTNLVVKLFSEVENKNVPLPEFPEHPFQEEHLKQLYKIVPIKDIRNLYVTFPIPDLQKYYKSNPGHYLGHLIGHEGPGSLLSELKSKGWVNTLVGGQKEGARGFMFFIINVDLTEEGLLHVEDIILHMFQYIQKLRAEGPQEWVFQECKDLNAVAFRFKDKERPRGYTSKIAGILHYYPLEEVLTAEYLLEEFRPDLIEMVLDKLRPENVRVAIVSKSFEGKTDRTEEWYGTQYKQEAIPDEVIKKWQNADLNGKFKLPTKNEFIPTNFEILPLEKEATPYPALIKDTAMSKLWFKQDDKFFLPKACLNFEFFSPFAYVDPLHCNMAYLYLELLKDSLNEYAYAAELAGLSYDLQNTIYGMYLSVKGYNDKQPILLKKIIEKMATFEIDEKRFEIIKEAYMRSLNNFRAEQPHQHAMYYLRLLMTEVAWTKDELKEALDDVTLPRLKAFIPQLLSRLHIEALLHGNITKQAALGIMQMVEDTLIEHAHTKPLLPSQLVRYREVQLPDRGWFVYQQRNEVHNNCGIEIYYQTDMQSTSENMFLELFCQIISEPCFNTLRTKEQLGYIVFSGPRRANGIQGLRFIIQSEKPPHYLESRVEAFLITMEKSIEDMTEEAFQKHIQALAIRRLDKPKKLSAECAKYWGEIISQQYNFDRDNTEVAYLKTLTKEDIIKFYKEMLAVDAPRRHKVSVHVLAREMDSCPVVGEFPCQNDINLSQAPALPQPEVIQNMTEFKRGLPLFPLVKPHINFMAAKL
IDE cell inh – human IDE inhibitors in live cells, primary screen, fluorescence polarization, HEK cells, FAbetaB substrate; Insulin-degrading enzyme (Homo sapiens), P14735; FAbetaB cleavage; inhibition, % at 5.59 µM; actives 0.41% (n = 320,000); AID 434962, 2010;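 active = percent inhibition above the average of all tested compounds plus 3 SD, set per screening campaign, cut at about 16% in these data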;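 note: IDE supplied by intact live HEK cells; FP after avidin binding of uncleaved biotin substrate so inhibition keeps polarization high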
TPT1 inhibitor – Candida albicans TPT1 enzyme inhibitors, primary screen, biochemical, fluorescence polarization; inhibition, % at 5 µM; recombinant caTPT1, FP RNA substrate dephosphorylation; tRNA 2'-phosphotransferase TPT1 (Candida albicans SC5314); actives 0.81% (n = 300,000);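 active = inhibition above the mean of all tested compounds plus 3 SD, set per screening campaign, cut at about 24% in these data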
CRFBP-R2 agonist – agonists of CRF-BP/CRF-R2 complex, primary screen, cell-based, HEK293, calcium dye fluorescence, uHTS; CRF-binding protein / CRF receptor 2 complex (human); calcium dye fluorescence (FLIPR); percent of saturating CRF peptide response; activation, % at 13.2 µM; actives 0.46% (n = 350,000);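 active = activation of at least 50%, plus an integration ratio under a set limit after plate pattern correction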
CRFBP-R2 block – antagonists of CRF-BP/CRF-R2 complex, primary screen, cell-based, HEK293, calcium dye fluorescence, uHTS | actives 0.59% (n = 350,000) | inhibition, % at 11.8 µM | CRF-induced calcium fluorescence;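 active = inhibition of the ligand-induced calcium signal above about 50% at the single tested concentration, limit read from the data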
Myeloid diff 2 – induction of myeloid progenitor differentiation, primary screen, cell-based, flow cytometry, MLPCN library | actives 1% (n = 360,000) | AID 624256, 2012 | calls only at 10 µM | ER-HoxA9 myeloid progenitors, lysozyme-GFP differentiation;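 active = normalized GFP-positive differentiation at or above the plate's own cutoff, the solvent-only control mean plus 3 SD; inconclusive = no clear call, values can overlap the other calls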;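 note: cells exposed to compound for four days before flow analysis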
TPT1 inh confirm – Candida albicans TPT1 inhibitors, confirmation, biochemical, fluorescence polarization, triplicate. shares compounds with TPT1 inhibitor. recombinant caTPT1, RNase T1 coupled. inhibition, % at 5 µM. actives 74% (n = 2,400). AID 2149, 2009;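 active = inhibition above the primary screen limit, the mean inhibition of all tested compounds plus 3 SD, cut at about 25% in these data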
RNase T1 inh – RNase T1 inhibitors, counter-screen for TPT1 inhibitor project, biochemical, fluorescence polarization; shares compounds with TPT1 inhibitor; RNase T1 cleavage, 1536-well; inhibition, % at 5 µM; actives 83% (n = 2,400); AID 2153, 2009;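 active = inhibition above the solvent-only control well mean plus 3 SD, limit set per screening run, cut at about 23% in these data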;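 note: inhibitors block cleavage so intact labeled substrate keeps polarization high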
A number is an active result; 0 = inactive; ? = inconclusive; - = no result shown; + = active, no number. This is a sample that favours compounds with a hit; in the whole collection about 2.6% have one here.

SMILES	IDE act	IDE cell inh	TPT1 inhibitor	CRFBP-R2 agonist	CRFBP-R2 block	Myeloid diff 2	TPT1 inh confirm	RNase T1 inh
O=C1NC(=S)N/C1=C/c1cc([N+](=O)[O-])ccc1O	0	0	43	0	0	0	43	52
CCN(C(=O)CN1CCCCC1)c1c(N)n(Cc2ccccc2)c(=O)[nH]c1=O	0	0	-	0	0	0	-	-
Cc1noc(C)c1COc1ccc(C(=O)N2CCN(S(=O)(=O)c3cccc(F)c3)CC2)cc1	0	0	-	0	0	0	-	-
Cc1ccccc1C(=O)/C=C1/SCC(=O)N1C	0	0	27	0	0	0	0	28
O=C(c1ccc(-c2ccc([N+](=O)[O-])cc2)o1)N1CCCC(C(F)(F)F)C1 (stereo not given)	0	0	24.8	0	0	0	0	0
CCCN(C)C[C@H]1OCc2cnnn2CCCC(=O)N([C@H](C)CO)C[C@@H]1C	-	-	-	-	-	0	-	-
Cc1ccc2nc(-c3ccc4c(c3)OCCO4)cn2c1	0	0	0	0	0	-	-	-
CCOC(=O)C1(CC2CCCCO2)CCN(Cc2nccn2-c2cccc(C)c2)CC1 (stereo not given)	0	0	0	0	0	0	-	-
CN1CCc2c(sc(NC(=O)c3ccc(S(=O)(=O)N4CCCC4)cc3)c2C(N)=O)C1	0	0	116	0	0	0	133	134
COc1ccc(/C=C2\SC(=S)N(CCCC(=O)Nc3ccccc3C(=O)O)C2=O)cc1OC	0	0	39	0	0	0	70	77
COc1ccc(-c2ccc3c(c2)C2CC3CCN2S(=O)(=O)c2ccccc2C)cc1 (stereo not given)	0	-	-	0	0	0	-	-
COc1cc(/C=C2/C(=O)NN(c3cccc(Cl)c3)C2=O)cc(OC)c1O	0	0	124	0	0	0	151	150
Cc1ccc(/C=C(\NC(=O)c2ccccc2)C(=O)N2CCCCC2)cc1	0	0	0	0	0	0	-	-
COc1ccc2c(c1)[nH]c1c(N3CCSCC3)ncnc12	0	0	0	0	0	0	-	-
O=[N+]([O-])c1ccc(/C=N/Nc2ccnc3cc(Cl)ccc23)o1	0	0	68	0	0	?	62	78
CC1=Nc2ccccc2/C1=C\c1nc(-c2ccccc2)oc1O	0	0	80	0	0	0	99	108
CCCCCC(=O)Nc1cccc(C2=NOC3(C2)C[C@H](C(N)=O)N(C(=O)CCCCC)C3)c1 (stereo not given in full)	0	0	0	0	0	0	-	-
O=C1NC(c2ccco2)Nc2sc3c(c21)CCN(Cc1ccccc1)C3 (stereo not given)	0	0	53.0	0	0	0	53.2	62.4
N#C/C(=C\c1ccc2c(c1)OCO2)C(N)=S	-	0	0	0	0	0	-	-
COc1ccc(NC(=O)NCC(C)CSc2ccc(C)cc2)c(OC)c1 (stereo not given)	0	0	0	0	0	0	-	-
Cc1cc(/C=C2\SC(=S)NC2=O)c(C)n1-c1cccc(O)c1	0	0	90	0	0	0	85	98
CC(=O)Nc1cc(C(C)C)c(O)c(C(C)C)c1	0	0	0	0	0	0	-	-
CN1CCc2c(sc3c2C(=O)NC(c2cccc(OC(=O)c4cccs4)c2)N3)C1 (stereo not given)	0	0	98.6	0	0	0	110.0	110.2
CC1CCC(NC(=O)CN2CCN(S(=O)(=O)c3ccc(Br)s3)CC2)CC1 (stereo not given)	-	-	-	0	0	0	-	-
CCOC(=O)C1=C(C)N=c2s/c(=C/c3ccc(OCC(=O)O)c(OC)c3)c(=O)n2C1c1ccc(Cl)cc1 (stereo not given)	0	0	42	0	0	0	60	72
SMILES	IDE act	IDE cell inh	TPT1 inhibitor	CRFBP-R2 agonist	CRFBP-R2 block	Myeloid diff 2	TPT1 inh confirm	RNase T1 inh
CC(=O)N[C@@H](C)C(=O)N1CCN(S(=O)(=O)c2ccc(Cl)cc2)CC1	0	0	0	0	0	0	-	-
CCCC(=O)N1CCC1(C)C(=O)Nc1ccc2nccnc2c1 (stereo not given)	-	-	-	-	-	0	-	-
CCOC(=O)C(C)Sc1nc(-c2ccco2)cc(C(F)(F)F)c1C#N (stereo not given)	0	0	25.9	0	0	0	0	0
Cc1ccc(S(=O)(=O)c2c(N)n(Cc3ccco3)c3nc4ccccc4nc23)cc1	0	0	27	0	0	0	0	29
CN1c2ccccc2C(C)(C)C12C=Nc1c(cc(N3CCOCC3)c3ccccc13)O2 (stereo not given)	0	-	-	0	0	0	-	-
COc1ccc(OC)c(N(CC(=O)N2CCCC2)S(=O)(=O)c2ccc(OC)c(OC)c2)c1	0	0	0	0	0	0	-	-
N#Cc1c(N)n(CCNC(=O)c2ccc(Cl)cc2)c2nc3ccccc3nc12	0	0	27	0	0	0	0	30
CCCCC(=O)OCC(=O)N1N=C(c2c[nH]c3ccccc23)C(O)C1c1ccc(OC)cc1 (stereo not given)	0	0	0	0	0	0	-	-
CN1CCc2c(sc(NC(=O)c3ccc(S(=O)(=O)N4CCOCC4)cc3)c2C(N)=O)C1	0	0	90	0	0	0	101	111
CCCCC(OC(=O)CN1C(=O)COc2ccccc21)C(=O)NC1CCCCC1 (stereo not given)	0	0	0	0	0	0	-	-
Oc1c(C=Nc2ccccc2)sc(=S)n1Cc1ccccc1	0	0	42.8	0	0	+	43.3	59.4
COc1cc(/C=C2\N=C3CCCCCN3C2=O)ccc1O	0	0	50	0	0	0	69	73
COc1ccc(CCC(=O)OCC(=O)Nc2sccc2C(N)=O)cc1OC	0	0	-	0	0	0	-	-
Cc1cccc(C(=O)N2CCNC(=O)C2CC(=O)Nc2cccc(Cl)c2)c1 (stereo not given)	0	0	24.2	0	0	0	0	0
O=C1Nc2cc(C(=O)N3CCN(c4ccccc4F)CC3)ccc2NC1CSCc1ccccc1F (stereo not given)	-	0	134	-	-	-	91	99
O=S(=O)(Nc1cc2nc3ccccc3nc2n1Cc1ccccc1)c1ccc(Cl)cc1	0	0	44	0	0	+	39	51
O=C(NCC(c1ccco1)N1CCc2ccccc2C1)c1ccc(Cl)c([N+](=O)[O-])c1 (stereo not given)	0	0	0	0	0	0	-	-
O=C(NCCc1ccccc1)c1cnc2sccn2c1=O	0	0	33	0	0	0	0	0
CCOC(=O)C(=CNc1ccc(OC)cc1[N+](=O)[O-])C(=O)OCC	0	0	0	0	0	0	-	-
Cc1ccccc1C(=O)N1CCN(c2ccc(NC(=O)c3cccnc3Cl)cc2)CC1	0	0	94	0	0	0	0	0
O=C(O)CC(C(=O)O)N1C(=O)/C(=C/C=C/c2ccco2)SC1=S (stereo not given)	0	0	67	0	0	0	29	36

Compound activity (PubChem BioAssay)
